Results from publication PMC10726135, “HNF4α isoforms regulate the circadian balance between carbohydrate and lipid metabolism in the liver”.
The full ranking holds about 18,000 sequences; the median of “log2 normalized intensity” is about 0.39, and the highest 2% start at about 6.6. This is one part of a sample in which the highest values are shown more often than they occur.

These sequences were tested against T1, HNF4alpha2 (COS-7 nuclear extract) (Homo sapiens, UniProt P41235 1-474) (assay: protein-binding microarray; COS-7 nuclear extract on double-stranded Agilent 4x180k PBM; binding buffer, salt, pH and temperature not given in the material; high values mean tight binding). Settings: chain copies: 2; label: 3' end of strand 1 on the slide; dsDNA, one strand shown.
T1 sequence: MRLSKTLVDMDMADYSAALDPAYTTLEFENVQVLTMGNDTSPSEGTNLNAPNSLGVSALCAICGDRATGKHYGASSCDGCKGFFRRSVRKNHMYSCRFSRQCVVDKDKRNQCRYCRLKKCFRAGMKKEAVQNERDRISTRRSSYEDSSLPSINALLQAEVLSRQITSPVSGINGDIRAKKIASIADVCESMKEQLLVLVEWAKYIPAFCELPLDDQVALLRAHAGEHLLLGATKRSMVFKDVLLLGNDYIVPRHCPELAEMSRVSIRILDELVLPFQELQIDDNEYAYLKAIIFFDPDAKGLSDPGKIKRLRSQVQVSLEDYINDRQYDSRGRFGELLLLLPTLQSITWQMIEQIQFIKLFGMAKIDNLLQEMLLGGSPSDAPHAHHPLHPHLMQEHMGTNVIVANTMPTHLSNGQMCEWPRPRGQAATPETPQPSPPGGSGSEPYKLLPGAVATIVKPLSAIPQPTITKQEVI
In short: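 Using CaPO4, COS-7 cells were transiently transfected with a human HNF4α isoform expression vector, and their nuclear extracts were applied to a custom Agilent SurePrint G3 4x180k double-stranded oligonucleotide array (~60 nt; ~44,000 test sequences in quadruplicate). Bound HNF4α was imaged at 2-µm resolution with an Agilent G2565CA scanner. Agilent software supplied the background-corrected, normalized gProcessedSignal that serves as the binding signal.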
In the case of “CCCGGCAGATCAGGGTCAGGCTGTGGTACGGCCTAGGGAGATTAGAGTATCGGTCGA”, the binding signal is reported as 0.662 log2 normalized intensity.
“TATGTGATCAGATGTGGACAATCATTGTGCGCCTAGGGAGATTAGAGTATCGGTCGA” gave a binding signal of 1.53 log2 normalized intensity.
“CTTTCTCCTCCCCTCCCCTCCCCCCACTCAGCCTAGGGAGATTAGAGTATCGGTCGA” gave a binding signal of 6.94 log2 normalized intensity.
“GAGGCTCAGACCTGACCTTTGGATTCCCAGGCCTAGGGAGATTAGAGTATCGGTCGA” gave a binding signal of 6.53 log2 normalized intensity.
With “CGACCTCCCCGTCACCCTCCCCGCCACCCCGCCTAGGGAGATTAGAGTATCGGTCGA” the binding signal was 6.67 log2 normalized intensity.
Work on “GTTAAGTGAGTGGACTTTGGTCCTGGTCAGGCCTAGGGAGATTAGAGTATCGGTCGA” yielded a binding signal of 6.52 log2 normalized intensity.
With “AGTCTTGAGTCCCAAAGTCCAAAGGCAGTCGCCTAGGGAGATTAGAGTATCGGTCGA” the binding signal was 2.83 log2 normalized intensity.
“CACTGGGCTGATGACCTTTGACTGAGATGGGCCTAGGGAGATTAGAGTATCGGTCGA” gave a binding signal of 5.32 log2 normalized intensity.
“ACAGCCTTTTGAGTTTCTACCATAGACCCTGCCTAGGGAGATTAGAGTATCGGTCGA” was tested, and the binding signal was 1.05 log2 normalized intensity.
“GCCCTTTGCCCTTTGCCCAACCCTCTCCCAGCCTAGGGAGATTAGAGTATCGGTCGA” was tested, and the binding signal was 5.55 log2 normalized intensity.
With “TGTGATGTGAAGAGTGTGGACTTTCACCTCGCCTAGGGAGATTAGAGTATCGGTCGA” the binding signal was 8.12 log2 normalized intensity.
Sequence “GAAACCCTAAACCTGCAAACCTTTGACCTTGCCTAGGGAGATTAGAGTATCGGTCGA” has a binding signal of 5.31 log2 normalized intensity.
“AGACATCGACCTTTGTGGGCTTCAGACATTGCCTAGGGAGATTAGAGTATCGGTCGA” gave a binding signal of 1.71 log2 normalized intensity.
Work on “CCTTTGACCTTCGGCTTCCCCAGAGAAAGAGCCTAGGGAGATTAGAGTATCGGTCGA” yielded a binding signal of 3.03 log2 normalized intensity.
“CTCACAGAGTGGAGTCTTCCGTTTGATAGAGCCTAGGGAGATTAGAGTATCGGTCGA” showed a binding signal of -0.436 log2 normalized intensity.
“ACCAACCTGTCCAAAGGTCATCTGTCACTCGCCTAGGGAGATTAGAGTATCGGTCGA” showed a binding signal of 5.7 log2 normalized intensity.
Work on “GGGTTTGTTTTTTGCCCTTTGTACCCACACGCCTAGGGAGATTAGAGTATCGGTCGA” yielded a binding signal of 7.67 log2 normalized intensity.
“ATTGGGATGGAGTAACTTGCTAAGTATAAAGCCTAGGGAGATTAGAGTATCGGTCGA” gave a binding signal of -0.531 log2 normalized intensity.
“GAGTCTTAGGGAGGGGCCAGGACAAAGGTCGCCTAGGGAGATTAGAGTATCGGTCGA” was tested, and the binding signal was 5.72 log2 normalized intensity.
Sequence “GGTTGCCCTAGTGACTCTAGGAACCTTTCTGCCTAGGGAGATTAGAGTATCGGTCGA” has a binding signal of -0.0376 log2 normalized intensity.
Work on “TGCATCAGTGCTGACCTACCTGACCTGGCAGCCTAGGGAGATTAGAGTATCGGTCGA” yielded a binding signal of 1.28 log2 normalized intensity.
“TTGACCTTTATACCTGTACGTTACTCTGTAGCCTAGGGAGATTAGAGTATCGGTCGA” showed a binding signal of 3.65 log2 normalized intensity.
For “CGACCTTTGCTCCCGACTCTGAGGCTCCATGCCTAGGGAGATTAGAGTATCGGTCGA”, the binding signal was 4.94 log2 normalized intensity.
Sequence “CCTTTTATTTTCTTATCTGCCTAGGCATTTGCCTAGGGAGATTAGAGTATCGGTCGA” has a binding signal of 1.33 log2 normalized intensity.
For “ACTTTGCCCTTTTTTTCTCTCCCCTTTTAAGCCTAGGGAGATTAGAGTATCGGTCGA”, the binding signal was 2.54 log2 normalized intensity.
For “GCAGGGGATGCCCTTTGACCTCTGCTTCCTGCCTAGGGAGATTAGAGTATCGGTCGA”, the binding signal was 8.18 log2 normalized intensity.
In the case of “GGCCAGATAAAGCAGGTTGTACCTTGACCCGCCTAGGGAGATTAGAGTATCGGTCGA”, the binding signal is reported as 8.92 log2 normalized intensity.
With “CCTGACCTGCCCTTTGTCCCTCCTGCTAGTGCCTAGGGAGATTAGAGTATCGGTCGA” the binding signal was 3.3 log2 normalized intensity.
In the case of “TTTGAAAGAAAGAGACCTTTACCCTGACCTGCCTAGGGAGATTAGAGTATCGGTCGA”, the binding signal is reported as 3.55 log2 normalized intensity.
“AATTTTTTTTTCTTATCTCACTGGATGTGTGCCTAGGGAGATTAGAGTATCGGTCGA” was tested, and the binding signal was 2.22 log2 normalized intensity.
“AAGTGACCCTGGTCTTTGCCCTTTCCTAGAGCCTAGGGAGATTAGAGTATCGGTCGA” was tested, and the binding signal was 3.39 log2 normalized intensity.
In the case of “CCATTCTTGAGGACAGGCCAAATCCAGTAAGCCTAGGGAGATTAGAGTATCGGTCGA”, the binding signal is reported as -0.994 log2 normalized intensity.
“AGGCCAGCTCATAGGGATCAGATAAGAAGTGCCTAGGGAGATTAGAGTATCGGTCGA” was tested, and the binding signal was -0.997 log2 normalized intensity.
“TGATCCAGGGCAAAGGTCATAATTTGATCCGCCTAGGGAGATTAGAGTATCGGTCGA” was tested, and the binding signal was 6.34 log2 normalized intensity.
“GGCTTGTACCTTGACCTTCTCTGTTAACCCGCCTAGGGAGATTAGAGTATCGGTCGA” was tested, and the binding signal was 4.27 log2 normalized intensity.
“CAAACAGACCTCCCCCAACTTACTTAGTGGGCCTAGGGAGATTAGAGTATCGGTCGA” showed a binding signal of 1.85 log2 normalized intensity.
For “GCAGTTTAGAGAAAGGGTCAAAGGTTAAGCGCCTAGGGAGATTAGAGTATCGGTCGA”, the binding signal was 8.4 log2 normalized intensity.
With “TCCTGATCCCTGAGGTCGGGGCCTGGTCTGGCCTAGGGAGATTAGAGTATCGGTCGA” the binding signal was 0.683 log2 normalized intensity.
In the case of “TGATGACTTTTGACCCCAGGGGAAACTCCAGCCTAGGGAGATTAGAGTATCGGTCGA”, the binding signal is reported as 3.99 log2 normalized intensity.
With “GAGAGTTTTCCTTGGCTGTGCTGCCCTTTGGCCTAGGGAGATTAGAGTATCGGTCGA” the binding signal was 3.6 log2 normalized intensity.
With “GGAGGAGCTGTTTGACATCCAAAGTTTCCTGCCTAGGGAGATTAGAGTATCGGTCGA” the binding signal was 0.813 log2 normalized intensity.
“ACTCAGGCATTCTGACCTTTGTCTCCAGGCGCCTAGGGAGATTAGAGTATCGGTCGA” was tested, and the binding signal was 5.69 log2 normalized intensity.
“CCCTCAGCAACTGCAAGGCTGACCCGTGAAGCCTAGGGAGATTAGAGTATCGGTCGA” was tested, and the binding signal was 1.4 log2 normalized intensity.
For “CCTCAATGCTATCTCCCAGTTCTTTTGACCGCCTAGGGAGATTAGAGTATCGGTCGA”, the binding signal was 2.52 log2 normalized intensity.
In the case of “GAGACCCATTTTGGACTTTGACCTCCAAAAGCCTAGGGAGATTAGAGTATCGGTCGA”, the binding signal is reported as 10.7 log2 normalized intensity.
With “AGATCATCCTGCAGTTCCTGATCTTTGACCGCCTAGGGAGATTAGAGTATCGGTCGA” the binding signal was 7.04 log2 normalized intensity.
Sequence “TATGGATAGGCACATATTGGATCTCTGGTAGCCTAGGGAGATTAGAGTATCGGTCGA” has a binding signal of 0.865 log2 normalized intensity.
“CTAGGAGAGTCCGGGGCAAACAAGGGCAACGCCTAGGGAGATTAGAGTATCGGTCGA” showed a binding signal of -0.823 log2 normalized intensity.
